Test results: PubChem BioAssay (EPA / NIEHS)
Active and inactive are the calls of the source. The calls were made as follows: active = hit-call score of the fitted dose curve at least 0.9, where 1 is the maximum; inactive = score below 0.9.

read-out: Monocyte Chemoattractant Protein-1 (MCP1), CCL2 (gene 6347); assay: BSK_CASM3C_MCP1: BioMAP Diversity Plus: CASM3C Assay for Monocyte Chemoattractant Protein-1 (MCP1) Biomarker Activity (AID 2283046); details: primary human coronary artery smooth muscle cells; actives raise or lower the signal;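 also: MCP-1 level quantified by ELISA 24 h after dosing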

Row | SMILES | AC50 | outcome
1 | O=C(O)C1C2CCC(O2)C1C(=O)O (stereo unspecified) | 21.8 µM (active) | –
2 | Nc1ccc(Cl)cc1N | – | inactive
3 | OCCCl | – | inactive
4 | c1ccc2c(c1)-c1cccc3cccc-2c13 | – | inactive
5 | CCCCCCCCn1sccc1=O | 15 µM (active) | –
6 | c1ccc(C2CO2)cc1 (stereo unspecified) | – | inactive
7 | CC(C)(C)OOC(C)(C)CCC(C)(C)OOC(C)(C)C | – | inactive
8 | c1ccc2c(c1)oc1ccccc12 | – | inactive
9 | CN(C)c1ccc(C(=O)c2ccc(N(C)C)cc2)cc1 | – | inactive
10 | Oc1ccccc1Cl | – | inactive
11 | Clc1ccccc1Cl | – | inactive
12 | O=C(N[C@H](c1ccccc1)[C@@H]1CN2CCC1CC2)c1c(Cl)ccc(C(F)(F)F)c1Cl | – | inactive
13 | ClCCOCCCl | – | inactive
14 | Cc1ccc([N+](=O)[O-])cc1 | – | inactive
15 | CO[C@@H]1[C@H](OC(=O)NC(=O)CCl)CC[C@]2(CO2)[C@H]1[C@@]1(C)O[C@@H]1CC=C(C)C | – | inactive
16 | Nc1ccc([N+](=O)[O-])cc1 | – | inactive
17 | Nc1ccc(Oc2ccc(N)cc2)cc1 | – | inactive
18 | CC(C)(O)c1cnn2c(-c3ccc(F)c(-c4c(F)cccc4C#N)c3)cnc2n1 | – | inactive
19 | OCCCBr | – | inactive
20 | [O-][Cl+]O | – | inactive
21 | C1=Cc2cccc3cccc1c23 | – | inactive
22 | CN(C)C(=O)Nc1ccc(Cl)cc1 | – | inactive
23 | ClC1=C(Cl)C2(Cl)C3C(Cl)C=CC3C1(Cl)C2(Cl)Cl (stereo unspecified) | 33.6 µM (active) | –
24 | Cc1ccc(N=C=O)cc1N=C=O | – | inactive
25 | O=Cc1ccco1 | – | inactive
26 | CCCSC(=O)N(CCC)CCC | – | inactive
27 | Clc1ccc(Cl)c(Cl)c1 | – | inactive
28 | CCC12COCN1COC2 | – | inactive

read-out: not listed separately; assay: BSK_CASM3C_Proliferation: Cell Proliferation Assessment in the BioMAP Diversity Plus: CASM3C Assay (AID 2283047); details: primary human coronary artery smooth muscle cells;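 also: sulforhodamine B total protein stain as relative cell number at 560 nm; sub-confluent cells exposed 48 h before staining; fitted both ways against DMSO so gain or loss of cell number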

Row | SMILES | AC50 | outcome
29 | Nc1ccc(Cl)cc1N | 6.89 µM (active) | –
30 | OCCCl | – | inactive
31 | c1ccc2c(c1)-c1cccc3cccc-2c13 | – | inactive
32 | CCCCCCCCn1sccc1=O | 1.28 µM (active) | –
33 | c1ccc(C2CO2)cc1 (stereo unspecified) | – | inactive
34 | CC(C)(C)OOC(C)(C)CCC(C)(C)OOC(C)(C)C | – | inactive
35 | c1ccc2c(c1)oc1ccccc12 | – | inactive
36 | CN(C)c1ccc(C(=O)c2ccc(N(C)C)cc2)cc1 | 2 µM (active) | –
37 | Oc1ccccc1Cl | – | inactive
38 | Clc1ccccc1Cl | – | inactive
39 | O=C(N[C@H](c1ccccc1)[C@@H]1CN2CCC1CC2)c1c(Cl)ccc(C(F)(F)F)c1Cl | 25.2 µM (active) | –
40 | ClCCOCCCl | – | inactive
41 | Cc1ccc([N+](=O)[O-])cc1 | – | inactive
42 | CO[C@@H]1[C@H](OC(=O)NC(=O)CCl)CC[C@]2(CO2)[C@H]1[C@@]1(C)O[C@@H]1CC=C(C)C | 1.99 µM (active) | –
43 | Nc1ccc([N+](=O)[O-])cc1 | – | inactive
44 | Nc1ccc(Oc2ccc(N)cc2)cc1 | – | inactive
45 | CC(C)(O)c1cnn2c(-c3ccc(F)c(-c4c(F)cccc4C#N)c3)cnc2n1 | 26.1 µM (active) | –
46 | OCCCBr | – | inactive
47 | [O-][Cl+]O | – | inactive
48 | C1=Cc2cccc3cccc1c23 | – | inactive
49 | CN(C)C(=O)Nc1ccc(Cl)cc1 | – | inactive
50 | ClC1=C(Cl)C2(Cl)C3C(Cl)C=CC3C1(Cl)C2(Cl)Cl (stereo unspecified) | 32 µM (active) | –
51 | Cc1ccc(N=C=O)cc1N=C=O | 20 µM (active) | –
52 | O=Cc1ccco1 | – | inactive
53 | CCCSC(=O)N(CCC)CCC | – | inactive
54 | Clc1ccc(Cl)c(Cl)c1 | – | inactive
55 | CCC12COCN1COC2 | 4.32 µM (active) | –

read-out: Monokine induced gamma interferon (MIG), CXCL9 (gene 4283); assay: BSK_CASM3C_MIG: BioMAP Diversity Plus: CASM3C Assay for Monokine induced gamma interferon (MIG) Biomarker Activity (AID 2283048); details: primary human coronary artery smooth muscle cells; actives raise or lower the signal;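 also: MIG protein level measured by ELISA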

Row | SMILES | outcome | AC50
56 | O=C(O)C1C2CCC(O2)C1C(=O)O (stereo unspecified) | inactive | –
57 | Nc1ccc(Cl)cc1N | inactive | –
58 | OCCCl | inactive | –
59 | c1ccc2c(c1)-c1cccc3cccc-2c13 | inactive | –
60 | CCCCCCCCn1sccc1=O | – | 9.51 µM (active)
61 | c1ccc(C2CO2)cc1 (stereo unspecified) | inactive | –
62 | CC(C)(C)OOC(C)(C)CCC(C)(C)OOC(C)(C)C | inactive | –
63 | c1ccc2c(c1)oc1ccccc12 | inactive | –
64 | CN(C)c1ccc(C(=O)c2ccc(N(C)C)cc2)cc1 | inactive | –
65 | Oc1ccccc1Cl | inactive | –
66 | Clc1ccccc1Cl | inactive | –
67 | O=C(N[C@H](c1ccccc1)[C@@H]1CN2CCC1CC2)c1c(Cl)ccc(C(F)(F)F)c1Cl | inactive | –
68 | ClCCOCCCl | inactive | –
69 | Cc1ccc([N+](=O)[O-])cc1 | inactive | –
70 | CO[C@@H]1[C@H](OC(=O)NC(=O)CCl)CC[C@]2(CO2)[C@H]1[C@@]1(C)O[C@@H]1CC=C(C)C | inactive | –
71 | Nc1ccc([N+](=O)[O-])cc1 | inactive | –
72 | Nc1ccc(Oc2ccc(N)cc2)cc1 | inactive | –
73 | CC(C)(O)c1cnn2c(-c3ccc(F)c(-c4c(F)cccc4C#N)c3)cnc2n1 | inactive | –
74 | OCCCBr | inactive | –
75 | [O-][Cl+]O | inactive | –
76 | C1=Cc2cccc3cccc1c23 | inactive | –
77 | CN(C)C(=O)Nc1ccc(Cl)cc1 | inactive | –
78 | ClC1=C(Cl)C2(Cl)C3C(Cl)C=CC3C1(Cl)C2(Cl)Cl (stereo unspecified) | – | 31.2 µM (active)
79 | Cc1ccc(N=C=O)cc1N=C=O | inactive | –
80 | O=Cc1ccco1 | inactive | –
81 | CCCSC(=O)N(CCC)CCC | inactive | –
82 | Clc1ccc(Cl)c(Cl)c1 | inactive | –
83 | CCC12COCN1COC2 | inactive | –

read-out: serum amyloid A (SAA), SAA1 (gene 6288); assay: BSK_CASM3C_SAA: BioMAP Diversity Plus: CASM3C Assay for serum amyloid A (SAA) Biomarker Activity (AID 2283049); details: primary human coronary artery smooth muscle cells; actives raise or lower the signal;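 also: SAA protein level quantified by ELISA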

Row | SMILES | outcome | AC50
84 | O=C(O)C1C2CCC(O2)C1C(=O)O (stereo unspecified) | inactive | –
85 | Nc1ccc(Cl)cc1N | inactive | –
86 | OCCCl | inactive | –
87 | c1ccc2c(c1)-c1cccc3cccc-2c13 | inactive | –
88 | CCCCCCCCn1sccc1=O | – | 17.2 µM (active)
89 | c1ccc(C2CO2)cc1 (stereo unspecified) | inactive | –
90 | CC(C)(C)OOC(C)(C)CCC(C)(C)OOC(C)(C)C | inactive | –
91 | c1ccc2c(c1)oc1ccccc12 | inactive | –
92 | CN(C)c1ccc(C(=O)c2ccc(N(C)C)cc2)cc1 | inactive | –
93 | Oc1ccccc1Cl | inactive | –
94 | Clc1ccccc1Cl | inactive | –
95 | O=C(N[C@H](c1ccccc1)[C@@H]1CN2CCC1CC2)c1c(Cl)ccc(C(F)(F)F)c1Cl | inactive | –
96 | ClCCOCCCl | inactive | –
97 | Cc1ccc([N+](=O)[O-])cc1 | inactive | –
98 | CO[C@@H]1[C@H](OC(=O)NC(=O)CCl)CC[C@]2(CO2)[C@H]1[C@@]1(C)O[C@@H]1CC=C(C)C | inactive | –
99 | Nc1ccc([N+](=O)[O-])cc1 | inactive | –
100 | Nc1ccc(Oc2ccc(N)cc2)cc1 | inactive | –
101 | CC(C)(O)c1cnn2c(-c3ccc(F)c(-c4c(F)cccc4C#N)c3)cnc2n1 | inactive | –
102 | OCCCBr | inactive | –
103 | [O-][Cl+]O | inactive | –
104 | C1=Cc2cccc3cccc1c23 | inactive | –
105 | CN(C)C(=O)Nc1ccc(Cl)cc1 | inactive | –
106 | ClC1=C(Cl)C2(Cl)C3C(Cl)C=CC3C1(Cl)C2(Cl)Cl (stereo unspecified) | – | 30.2 µM (active)
107 | Cc1ccc(N=C=O)cc1N=C=O | inactive | –
108 | O=Cc1ccco1 | inactive | –
109 | CCCSC(=O)N(CCC)CCC | inactive | –
110 | Clc1ccc(Cl)c(Cl)c1 | inactive | –
111 | CCC12COCN1COC2 | inactive | –
